Test results: PubChem BioAssay (NCATS)
Records with an inconclusive call do not appear. Where a call stands in place of a potency, no number is given. Activity calls are given as the source filed them. Calls come from the whole dose curve.

assay: Primary qHTS for Vero E6 cytotoxicity: counterscreen for inhibitors of SARS-S pseudo-typed particle cell entry (AID 1479150); conditions: cell viability; series mostly up to 57.1 µM

Row | SMILES | Potency | outcome | activity change, negative = cytotoxicity
1 | C[C@@H]1C[C@H]2[C@@H]3C[C@H](F)C4=CC(=O)C=C[C@]4(C)[C@@]3(F)[C@@H](O)C[C@]2(C)[C@@]1(O)C(=O)COC(=O)C(C)(C)C | inactive |  | 
2 | N[C@@H]1CCCCN(c2c(F)cc3c(=O)c(C(=O)O)cn(C4CC4)c3c2Cl)C1 | inactive |  | 
3 | C#C[C@]1(O)CC[C@@H]2[C@@H]3CCC4=CCCC[C@@H]4[C@H]3C(=C)C[C@@]21CC | inactive |  | 
4 | CCC(CC)[C@H](NC(C)=O)[C@@H]1[C@H](O)[C@@H](C(=O)O)C[C@H]1N=C(N)N |  | inactive [at 0.573 µM] | 
5 | NCCNc1ccc(NCCN)c2c1C(=O)c1ccncc1C2=O | inactive |  | 
6 | Nc1c(Br)cc(Br)cc1CNC1CCC(O)CC1 (stereo unspecified) | inactive |  | 
7 | Cc1cccc(C)c1NC(=O)C1CCCCN1C (stereo unspecified) | inactive |  | 
8 | CCCCCCCCCCCCCCCCCC(=O)[O][Al] |  |  | -0.388% [at 5.34 µM] (inactive)
9 | C=C1/C(=C/C=C2\CCC[C@]3(C)[C@@H]([C@H](C)CCCC(C)(C)O)CC[C@@H]23)C[C@@H](O)[C@@H](OCCCO)[C@@H]1O | inactive |  | 
10 | OC[C@H]1O[C@@](CO)(O[C@H]2O[C@H](CO)[C@@H](O)[C@H](O)[C@H]2O)[C@@H](O)[C@@H]1O | inactive |  | 
11 | CCCCCCCCCCCCCCCCCC(=O)OCC(C)O (stereo unspecified) | inactive |  | 
12 | OB1OCc2cc(F)ccc21 | inactive |  | 
13 | CC1(C)C2CCC1(C)C(O)C2 (stereo unspecified) | inactive |  | 
14 | NCCCC[C@H](N)C(=O)O |  |  | 2.08% [at 0.573 µM] (inactive)
15 | O=CCCCC=O | inactive |  | 
16 | CN(C)c1ccc(C(=C2C=CC(=[N+](C)C)C=C2)c2c(O)c(S(=O)(=O)[O-])cc3cc(S(=O)(=O)O)ccc23)cc1 | inactive |  | 
